Results from PubChem BioAssay.
Active and inactive are the calls of the source.

What was measured:
[1] = E. coli DRC41 culture turbidity changes, primary screen, E. coli filamentation inducer project, strain DRC41, OD650, 48 h (AID 1152);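 note: E. coli MC1000 strain DRC41 lacking acrAB efflux pump and sulA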; details: E. coli DRC41 (acrAB sulA), higher = more signal, called active from +8 up or from −8 down
[2] = small-molecule binders of probe aLefty1, primary screen, biochemical, small-molecule microarray, 635/667 nm fluorescence (AID 1153); details: higher = more signal;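 note: score merges spot fluorescence with signal-to-noise ratio from the scanned slide images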
[3] = PSAC antagonists in infected red cells, primary screen, cell-based, P. falciparum Indochina, OD700, 1 h (AID 1154); details: P. falciparum Indochina infected RBC osmotic lysis, higher = more signal, called active from +8 up or from −8 down
[4] = PSAC antagonists in infected red cells, primary screen, cell-based, P. falciparum Indochina, OD700, 2 h (AID 1155);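 note: lysis reports solute entry through the parasite surface anion channel PSAC; channel blockers reduce lysis of infected cells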; details: P. falciparum Indochina infected erythrocytes, osmotic lysis OD700; higher = more signal, called active from +8 up or from −8 down
[5] = osmotic lysis modulators in infected erythrocytes, primary screen, PSAC antagonist project, cell-based, P. falciparum Indochina, OD700, 3 h (AID 1156); details: higher = more signal, called active from +8 up or from −8 down
[6] = PSAC antagonists in infected red cells, primary screen, cell-based, P. falciparum Indochina, OD700, 18 h (AID 1157); details: P. falciparum Indochina infected erythrocytes, osmotic lysis OD700, 18 h; higher = more signal, called active from +8 up or from −8 down
[7] = modulators of S6 phosphorylation in cells, primary screen, cell-based, A549, cytoblot, luminescence, serum-stimulated (AID 1158); details: A549 phospho-S6 cytoblot, 5 h, higher = more signal;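 note: serum-stimulated A549 lung adenocarcinoma cells; signal is phosphorylated S6 detected by cytoblot immunostaining with HRP secondary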
[8] = target: NADPH oxidase 2 (Homo sapiens) (UniProt P04839); test: NOX2-dependent H2O2 signal modulators, primary screen, NOX inhibitor project, cell-based, HEK293-NOX2, PMA-stimulated, Amplex Red fluorescence (AID 1159); details: 45 min, higher = more signal, called active from +8 up or from −8 down; note: test concentration not given here
[9] = target: NADPH oxidase 4 (Homo sapiens) (UniProt Q9NPH5); test: NOX4-dependent H2O2 signal modulators, primary screen, NOX inhibitor project, cell-based, HEK293-NOX4, tetracycline-induced, Amplex Red fluorescence (AID 1160); details: 45 min, higher = more signal, called active from +8 up or from −8 down
[10] = target: NADPH oxidase 5 (Homo sapiens) (UniProt Q96PH1); test: NOX5-dependent H2O2 signal modulators, primary screen, NOX inhibitor project, cell-based, HEK293-NOX5, Amplex Red fluorescence (AID 1161); details: HEK293-NOX5, ionomycin, 45 min, higher = more signal
[11] = A549 cell viability effects, profiling panel, calcein-AM fluorescence, 48 h, basal (AID 1162); details: higher = more signal; note: test concentration not given here
[12] = adipocyte viability effects, profiling panel, cell-based, 3T3-L1 adipocytes, calcein-AM fluorescence, 48 h, basal (AID 1163); details: 3T3-L1 adipocytes viability, higher = more signal; note: test concentration not given here
[13] = HepG2 cell viability effects, profiling panel, calcein-AM fluorescence, 48 h, basal (AID 1164); details: higher = more signal; note: test concentration not given here
[14] = MM1S cell viability effects, profiling panel, calcein-AM fluorescence, 48 h, basal (AID 1165); details: higher = more signal;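 note: viability of MM1S multiple myeloma cells under basal unstimulated conditions; test concentration not given here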
[15] = basal RPMI8226 viability, no added stimulus, profiling panel, cell-based, calcein-AM fluorescence, 48 h, PK04 Diversity Set (AID 1166); details: RPMI8226 myeloma viability, higher = more signal;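 note: cells grown under basal conditions without added stimulus; test concentration not given here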
[16] = basal HepG2 mitochondrial membrane potential changes, profiling panel, cell-based, JC-1 fluorescence, 24 h, 100 nL compound (AID 1167); details: higher = more signal; note: test concentration not given here
[17] = basal 3T3-L1 adipocyte mitochondrial potential changes, profiling panel, cell-based, JC-1 fluorescence, 3T3-L1 adipocytes, 24 h, 100 nL compound (AID 1168); details: JC-1 mitochondrial fluorescence, higher = more signal, called active from +8 up or from −8 down; note: test concentration not given here
[18] = basal RPMI8226 mitochondrial membrane potential changes, profiling panel, cell-based, JC-1 fluorescence, 24 h, 100 nL compound (AID 1169); details: RPMI8226 myeloma, JC-1 mitochondrial potential fluorescence, higher = more signal; note: test concentration not given here
[19] = basal MM1S mitochondrial membrane potential changes, profiling panel, cell-based, JC-1 fluorescence, 24 h, 100 nL compound (AID 1170); details: higher = more signal; note: test concentration not given here
[20] = A549 lung cancer cell viability effects, profiling panel, resazurin fluorescence, 24 h, PK04 Diversity Set (AID 1171); details: higher = more signal, called active from +8 up or from −8 down; note: test concentration not given here

NADPH oxidase 2 (Homo sapiens), sequence (P04839 whole entry, looked up): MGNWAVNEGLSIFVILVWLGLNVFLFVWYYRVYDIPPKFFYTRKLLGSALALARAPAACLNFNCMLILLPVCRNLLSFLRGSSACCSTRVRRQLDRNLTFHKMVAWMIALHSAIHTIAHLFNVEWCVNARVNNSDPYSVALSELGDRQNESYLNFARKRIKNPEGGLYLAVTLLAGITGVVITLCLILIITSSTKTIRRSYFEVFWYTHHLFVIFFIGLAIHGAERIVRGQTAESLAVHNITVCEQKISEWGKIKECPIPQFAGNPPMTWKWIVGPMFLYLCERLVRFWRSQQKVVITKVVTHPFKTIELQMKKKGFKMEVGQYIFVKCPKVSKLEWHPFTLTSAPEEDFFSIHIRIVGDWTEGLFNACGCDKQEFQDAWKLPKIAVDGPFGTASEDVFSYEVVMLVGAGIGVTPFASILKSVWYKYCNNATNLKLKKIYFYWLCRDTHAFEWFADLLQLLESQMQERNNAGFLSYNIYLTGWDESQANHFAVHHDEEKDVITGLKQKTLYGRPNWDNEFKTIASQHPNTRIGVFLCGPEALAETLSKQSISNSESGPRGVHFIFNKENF
NADPH oxidase 5 (Homo sapiens), sequence (Q96PH1 whole entry, looked up): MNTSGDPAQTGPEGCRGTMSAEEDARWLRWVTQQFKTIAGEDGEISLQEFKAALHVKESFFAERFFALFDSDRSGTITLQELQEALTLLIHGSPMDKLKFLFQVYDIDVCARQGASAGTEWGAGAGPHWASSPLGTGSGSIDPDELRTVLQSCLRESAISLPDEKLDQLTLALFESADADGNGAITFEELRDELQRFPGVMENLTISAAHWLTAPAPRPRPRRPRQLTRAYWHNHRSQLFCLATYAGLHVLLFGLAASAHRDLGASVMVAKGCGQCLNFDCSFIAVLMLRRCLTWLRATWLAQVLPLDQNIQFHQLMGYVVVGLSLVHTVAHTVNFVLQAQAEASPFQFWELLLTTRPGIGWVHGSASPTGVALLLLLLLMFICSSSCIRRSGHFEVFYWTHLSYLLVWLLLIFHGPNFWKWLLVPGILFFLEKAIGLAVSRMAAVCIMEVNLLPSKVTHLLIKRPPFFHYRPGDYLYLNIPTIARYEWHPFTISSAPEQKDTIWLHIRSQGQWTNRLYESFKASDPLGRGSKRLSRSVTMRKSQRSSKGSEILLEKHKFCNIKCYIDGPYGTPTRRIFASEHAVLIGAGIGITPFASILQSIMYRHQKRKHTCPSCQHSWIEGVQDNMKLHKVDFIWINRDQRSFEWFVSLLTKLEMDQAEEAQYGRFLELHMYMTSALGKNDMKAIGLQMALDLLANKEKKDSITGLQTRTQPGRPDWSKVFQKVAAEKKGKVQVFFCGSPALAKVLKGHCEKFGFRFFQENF
NADPH oxidase 4 (Homo sapiens), sequence (Q9NPH5 whole entry, looked up): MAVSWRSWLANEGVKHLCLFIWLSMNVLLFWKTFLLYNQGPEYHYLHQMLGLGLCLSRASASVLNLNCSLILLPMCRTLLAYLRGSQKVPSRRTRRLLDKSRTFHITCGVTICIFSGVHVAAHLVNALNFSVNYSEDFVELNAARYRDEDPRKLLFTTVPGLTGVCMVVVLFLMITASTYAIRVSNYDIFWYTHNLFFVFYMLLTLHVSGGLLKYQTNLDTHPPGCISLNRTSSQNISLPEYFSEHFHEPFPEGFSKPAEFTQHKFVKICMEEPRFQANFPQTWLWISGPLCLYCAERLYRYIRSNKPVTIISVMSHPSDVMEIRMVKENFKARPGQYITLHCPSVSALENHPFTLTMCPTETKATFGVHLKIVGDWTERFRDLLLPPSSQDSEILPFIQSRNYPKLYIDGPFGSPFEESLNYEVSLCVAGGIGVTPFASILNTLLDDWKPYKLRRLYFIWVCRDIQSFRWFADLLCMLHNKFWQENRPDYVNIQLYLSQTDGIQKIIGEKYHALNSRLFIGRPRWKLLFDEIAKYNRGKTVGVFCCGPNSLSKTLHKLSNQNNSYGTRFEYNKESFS

Compound	z-score [1]	composite z-score [2]	z-score [3]	z-score [4]	z-score [5]	z-score [6]	z-score [7]	z-score [8]	z-score [9]	z-score [10]	z-score [11]	z-score [12]	z-score [13]	z-score [14]	z-score [15]	z-score [16]	z-score [17]	z-score [18]	z-score [19]	z-score [20]
COc1ccc(C(O)C2C=CC3C(=O)N(c4ccccc4)C(=O)C3N2Nc2ccccc2)cc1OCc1ccccc1 (stereo not given)	-1.1 (inactive)	0.0924	3.82 (inactive)	1.49 (inactive)	0.421 (inactive)	1.1 (inactive)	-1.39	-1.19 (inactive)	-3.65 (inactive)	-2.48	0.677	-1.4	1.29	0.337	-0.29	-1.02	-0.514 (inactive)	-0.307	-0.699	0.789 (inactive)
C=CCOC(=O)[C@@H]1[C@H]2C(=O)O[C@H](c3ccccc3)[C@H](c3ccccc3)N2[C@H](c2ccc(OCCOC(=O)[C@H]3C[C@H]4C(=O)N[C@@H](CCCCNC(C)=O)C(=O)N4[C@H]3c3cccc(OCCO)c3)cc2)[C@@]12C(=O)Nc1ccc(I)cc12	-0.04 (inactive)	-0.0358	3.68 (inactive)	1.73 (inactive)	0.309 (inactive)	1.16 (inactive)	-0.479	1.62 (inactive)	0.898 (inactive)	1.86	-0.596	0.159	0.821	-0.387	-0.0069	-0.742	0.605 (inactive)	-0.517	-0.864	0.304 (inactive)
NCCCCCCNC(=O)[C@@H]1C[C@@H]2C(=O)N3CCC[C@H]3C(=O)N2[C@@H]1c1ccc(O)cc1	-1.12 (inactive)	-0.508	1.67 (inactive)	0.026 (inactive)	-0.653 (inactive)	0.105 (inactive)	-0.164	0.162 (inactive)	0.116 (inactive)	-0.515	-0.428	0.548	0.442	-0.0269	-0.292	-0.0719	-0.202 (inactive)	0.0552	0.0553	-0.578 (inactive)
NC(=O)N1C(=O)C2C(C1=O)C1C=C(c3ccc(CO)cc3)C2C(C2CC2)N1Cc1sc2ccccc2c1Cl (stereo not given)	0.421 (inactive)	0.317	17.8 (active)	3.88 (inactive)	0.777 (inactive)	1.39 (inactive)	-0.436	2.51 (inactive)	-0.148 (inactive)	-0.568	0.965	0.21	0.197	-3.27	-3.61	0.159	0.189 (inactive)	-0.65	-0.311	-0.207 (inactive)
CCOc1cc(C(O)C2C=CC3C(=O)N(C)C(=O)C3N2N2CCCCC2)ccc1O (stereo not given)	-0.794 (inactive)	0.267	1.5 (inactive)	1.66 (inactive)	0.0675 (inactive)	1.12 (inactive)	-0.599	-1.96 (inactive)	-3.83 (inactive)	-3.11	0.256	-0.413	-0.07	-0.224	0.294	-0.788	-0.0873 (inactive)	-0.109	0.0215	-0.296 (inactive)
[N-]=[N+]=NCc1ccccc1C[C@@]1(C(N)=O)N=C(c2ccc(OCCCO)cc2)O[C@@H]1c1ccccc1CN=[N+]=[N-]	0.315 (inactive)	0.315	26.2 (active)	10.1 (active)	1.31 (inactive)	1.38 (inactive)	-0.107	0.415 (inactive)	0.14 (inactive)	-1.66	0.703	-0.323	1.42	-1.25	-3.08	1.18	-0.301 (inactive)	-1.1	-0.422	-0.136 (inactive)
CN(C)CCCNC(=O)[C@@]1(c2ccc([N+](=O)[O-])cc2)CC(=O)N(CC23CC4CC(CC(C4)C2)C3)[C@@H]1c1ccc(CO)cc1	-3.6 (inactive)	0.885	0.924 (inactive)	-0.365 (inactive)	-0.788 (inactive)	-0.798 (inactive)	-2.28	-8.3 (active)	-2.09 (inactive)	0.357	-3.74	0.0309	-5.05	-3.8	-4.03	-1.58	0.303 (inactive)	-1.04	-2.33	-4.78 (inactive)
COc1cc2c(cc1O)C(C)N(Cc1cc3c(cc1Br)OCO3)CC2 (stereo not given)	1.2 (inactive)	-0.0196	2.87 (inactive)	0.551 (inactive)	0.117 (inactive)	0.401 (inactive)	0.36	-3.74 (inactive)	-2.96 (inactive)	-2.91	-0.279	0.453	-0.346	-0.981	-0.308	-0.378	0.168 (inactive)	-0.481	0.71	-0.807 (inactive)
O=C1OCC=C[C@H]2OC34C=CCN(c5ccc(Cl)cc5)C(=O)[C@H]3N(CCCCCO)C(=O)[C@@H]4[C@@H]12 (stereo not given in full)	0.553 (inactive)	0.0927	2.47 (inactive)	0.622 (inactive)	0.871 (inactive)	0.502 (inactive)	-0.646	1.95 (inactive)	0.525 (inactive)	2.87	-0.746	0.699	-0.231	0.733	0.707	-0.26	0.37 (inactive)	0.536	1.35	-0.283 (inactive)
